Data taken from PubChem BioAssay AID977606 (Broad Institute, 2014).
The whole screen tested about 1,500 compounds, of which about 430 (29%) were called active. No rule for the calls is given here. Not all results are given here. Entries with a potency or affinity are not part of this list.

Experiment: insulin secretion activators without glucose, dose response, counter-screen for glucose-dependent insulin secretion activators, cell-based, INS-1E, Gaussia luciferase, luminescence, cherry-pick (AID 977606)
Conditions: INS-1E Gaussia luciferase insulin secretion, no glucose, 100% = twice neutral-control luminescence; series mostly up to 35 µM

Q: Which outcome does the source give for `Cc1ccccc1SC1CCN(C(=O)C2CCC(=O)N(C3CC3)C2)CC1` (configuration not stated) here?
A: inactive

Q: For `COc1ccc(CCNC(=O)C(=O)c2c(C)n(C)c3ccccc23)cc1OC`, which outcome is on record?
A: inactive

Q: With `CCc1nc(N)nc(N)c1-c1ccc(Cl)c(N=[N+]=[N-])c1` as the molecule, how does the outcome read?
A: inactive

Q: With `COc1ccc(C(C)=O)cc1CSCc1cc(C(C)=O)ccc1OC` as the molecule, how does the outcome read?
A: inactive

Q: Which outcome does the source give for `CN(C)CCCN(C(=O)CCOc1ccccc1)c1nc2c(F)cccc2s1` here?
A: inactive

Q: With `COc1ccc(CCNC(=O)CCn2c(=O)c3cccn3c3cccnc32)cc1OC` as the molecule, how does the outcome read?
A: inactive

Q: For `COc1ccc(C2=NN(C(=O)c3ccco3)C(c3cccs3)C2)cc1OC` (configuration not stated), which outcome is on record?
A: inactive

Q: With `CC(=O)N1CCN(c2nnc(-c3ccccc3)c3ccccc23)CC1` as the molecule, how does the outcome read?
A: inactive

Q: Which outcome does the source give for `COc1ccc(-c2cnnn2-c2ccc(N)cc2)cc1OC` here?
A: inactive

Q: For `CCOC(=O)c1cc(-c2ccncc2)nc2c1c(C)nn2-c1ccccn1`, which outcome is on record?
A: inactive

Q: With `CCOC(=O)c1nc2nc(-c3cccs3)cc(C(F)(F)F)n2n1` as the molecule, how does the outcome read?
A: inactive

Q: For `CCN(CC)C(=O)C1(P(=O)(c2ccccc2)c2ccccc2)CCC1`, which outcome is on record?
A: inactive

Q: For `CCCNC(=O)C1(C)CCCN(Cc2cccn2C)C1` (configuration not stated), which outcome is on record?
A: inactive

Q: With `CC(C)(C)c1ccc(S(=O)(=O)N2CC(C(=O)O)Oc3ccc(Cl)cc32)cc1` (configuration not stated) as the molecule, how does the outcome read?
A: inactive

Q: For `N#CCCCc1cc2ccccc2cn1`, which outcome is on record?
A: inactive

Q: With `Cc1cc(Br)c2c(c1)C1(OCCO1)C(=O)N2` as the molecule, how does the outcome read?
A: inactive

Q: With `CCCc1c(C)c2ccc(OCC(C)=O)cc2oc1=O` as the molecule, how does the outcome read?
A: inactive

Q: Which outcome does the source give for `CNc1nc(-c2ccccc2)cc(-c2ccccc2)n1` here?
A: inactive

Q: For `CCS(=O)(=O)c1nc(S(=O)(=O)c2ccc(C)cc2)c(N2CCC(O)CC2)s1`, which outcome is on record?
A: inactive

Q: With `COc1ccc(C(C)=O)cc1Cn1cnc2c(cnn2C)c1=O` as the molecule, how does the outcome read?
A: inactive

Q: Which outcome does the source give for `O=C(Nc1cccc(Cl)c1)c1cnn2cccnc12` here?
A: inactive

Q: With `O=C(Cn1cnc2sc(-c3ccccc3)cc2c1=O)NCCc1ccccc1` as the molecule, how does the outcome read?
A: inactive

Q: For `COc1ccc(/C=N/NC(=O)Cn2cnc3ccccc3c2=O)cc1OC`, which outcome is on record?
A: inactive

Q: For `CCc1nc2ccc(C(=O)NCCCN(C)C)cn2c1N(C)Cc1ccc(OC)cc1`, which outcome is on record?
A: inactive

Q: Which outcome does the source give for `COc1ccc(C2=NN(C(=O)c3ccco3)C(c3ccco3)C2)cc1OC` (configuration not stated) here?
A: inactive

Q: For `O=C(CCn1ccc2cc(S(=O)(=O)N3CCCC3)ccc21)NCc1cccc(F)c1`, which outcome is on record?
A: inactive

Q: For `c1ccc(CNc2nc(Oc3ccncc3)c3sccc3n2)cc1`, which outcome is on record?
A: inactive

Q: Which outcome does the source give for `Cc1cc(Cl)ccc1-c1nc(NCc2ccccc2)nc2ccsc12` here?
A: inactive

Q: Which outcome does the source give for `COc1ccc(C2C3CCCCC3(O)CCN2C(=O)c2cccs2)cc1` (configuration not stated) here?
A: inactive

Q: With `CCn1c(SCc2cc(=O)[nH]c3ccccc23)nc2c1c(=O)n(C)c(=O)n2C` as the molecule, how does the outcome read?
A: inactive

Q: For `C=CCN(Cc1ccc(OC)c(OC)c1)C(=O)N1CCOCC1`, which outcome is on record?
A: inactive

Q: With `S=C(NCc1ccccc1)Nc1ccc2cn[nH]c2c1` as the molecule, how does the outcome read?
A: inactive

Q: With `CCC(=O)Nc1nnc(Sc2ccc(N(C)C)cc2)s1` as the molecule, how does the outcome read?
A: inactive

Q: For `CCSc1nnc(NC(=O)c2csc(C)c2)s1`, which outcome is on record?
A: inactive

Q: Which outcome does the source give for `CCOc1ccc(CCNC(=O)CCC(=O)c2cccs2)cc1OCC` here?
A: inactive

Q: Which outcome does the source give for `CCOC(=O)Cc1csc(NC(=O)c2ccc(OC)c(OC)c2)n1` here?
A: inactive

Q: For `COCCn1c(=O)[nH]c2cc(C(=O)Nc3cc(OC)c(OC)c(OC)c3)ccc2c1=O`, which outcome is on record?
A: inactive

Q: Which outcome does the source give for `COCCNC(=O)CCCn1c(=O)c2ccccc2n(Cc2ccccc2C#N)c1=O` here?
A: inactive

Q: For `COc1ccc(CCNS(=O)(=O)c2ccc(Cl)s2)cc1OC`, which outcome is on record?
A: inactive

Q: Which outcome does the source give for `O=C(c1cc(-c2ccc(F)cc2)nc2ccccc12)N1CCN(C2CCS(=O)(=O)C2)CC1` (configuration not stated) here?
A: inactive

Q: Which outcome does the source give for `O=C(Nc1ccc(C(=O)N2CCCC2)cc1)c1cccc(C(F)(F)F)c1` here?
A: inactive

Q: Which outcome does the source give for `CCOc1ccc(CCNC(=O)COc2cc(=O)n(C)c3ccccc23)cc1OCC` here?
A: inactive

Q: Which outcome does the source give for `O=S1(=O)c2ccccc2OC(COCc2ccccc2)CN1C1CC1` (configuration not stated) here?
A: inactive

Q: Which outcome does the source give for `CC(C)Oc1cccc(C(=O)C2CCCN(C(=O)CCc3cnn(C)c3)C2)c1` (configuration not stated) here?
A: inactive

Q: Which outcome does the source give for `COc1ccc(-c2nnc3sc(-c4cccs4)nn23)cc1OC` here?
A: inactive

Q: Which outcome does the source give for `c1csc(-c2nc(NCC3CCCO3)c3ccccc3n2)c1` (configuration not stated) here?
A: inactive

Q: With `Cc1cc(NC(=O)COC(=O)c2oc3c(Cl)cccc3c2C)no1` as the molecule, how does the outcome read?
A: inactive

Q: For `COc1cc(/C=N/Nc2cc(C)nc(NS(=O)(=O)c3ccc(C)cc3)n2)ccc1O`, which outcome is on record?
A: inactive

Q: With `CCOc1ccccc1CNS(=O)(=O)c1cnc[nH]1` as the molecule, how does the outcome read?
A: inactive

Q: With `CCOc1nc(NC(=O)NS(=O)(=O)Oc2ccccc2Cl)nc(-c2ccccc2)n1` as the molecule, how does the outcome read?
A: inactive

Q: For `Nc1nc(SCc2nc3scc(-c4ccccc4)c3c(=O)[nH]2)n[nH]1`, which outcome is on record?
A: inactive

Q: Which outcome does the source give for `CCCC(=O)Nc1ccc(N2CCN(S(C)(=O)=O)CC2)cc1` here?
A: inactive

Q: With `O=C(O)CCCNC(=O)c1nn(Cc2ccccc2)c(=O)c2ccccc12` as the molecule, how does the outcome read?
A: inactive

Q: Which outcome does the source give for `C/C=C/c1ccc(OCCN2C(=O)NC(C)(C)C2=O)c(OC)c1` here?
A: inactive

Q: Which outcome does the source give for `COc1ccc(C2=Nn3c(nnc3-c3ccccc3F)SC2)cc1OCC1CC1` here?
A: inactive

Q: For `CS(=O)(=O)N1CCN(c2ccccc2NC(=O)c2ccco2)CC1`, which outcome is on record?
A: inactive

Q: Which outcome does the source give for `O=C(Nc1cccnc1Cl)C1=NN(c2ccccc2)C(=O)CC1` here?
A: inactive

Q: Which outcome does the source give for `CCc1onc(C)c1C(=O)Nc1ccc(N2CCOCC2)cc1` here?
A: inactive

Q: With `O=C(Nc1nccs1)c1cc(N2CCOCC2)nc2ccccc12` as the molecule, how does the outcome read?
A: inactive

Q: With `C[C@@H]1CN([C@H](C)CO)C(=O)c2cc(C3=CCCCC3)cnc2O[C@H]1CN(C)C(=O)CN1CCOCC1` as the molecule, how does the outcome read?
A: inactive

Q: Which outcome does the source give for `CCNc1nc(NCC)nc(N(C)/N=C/c2ccco2)n1` here?
A: inactive

Q: For `COc1cc(NC(=O)c2c(-c3ccccc3Cl)noc2C)c2ncccc2c1`, which outcome is on record?
A: inactive

Q: For `CCc1ccc(N(C2C=CS(=O)(=O)C2)S(=O)(=O)c2ccccc2)cc1` (configuration not stated), which outcome is on record?
A: inactive

Q: Which outcome does the source give for `COc1ccc(CC(=O)c2ccc(OC)c(OC)c2)cc1` here?
A: inactive

Q: With `COc1ccc(CCNC(=O)Cc2ccc3c(c2)OCO3)cc1OC` as the molecule, how does the outcome read?
A: inactive

Q: For `COc1ccc(C(=O)NCC(=O)OCC(=O)NC2CCCCCC2)cc1OC`, which outcome is on record?
A: inactive

Q: With `COC(=O)C1C(=O)NC(SC)=C(C#N)C1c1ccccc1` (configuration not stated) as the molecule, how does the outcome read?
A: inactive

Q: For `COc1cccc(CNC(=O)N[C@@H](CC(C)C)C(=O)O)c1`, which outcome is on record?
A: inactive

Q: With `COc1ccc(C2N(c3ccccc3)C(=O)C2(F)F)cc1OC` (configuration not stated) as the molecule, how does the outcome read?
A: inactive

Q: For `COC(=O)C1=C(C)NC(=S)NC1c1cccc(OC)c1` (configuration not stated), which outcome is on record?
A: inactive

Q: With `Cc1cccc(C2N=C(N)Nc3nc4ccccc4n32)c1` (configuration not stated) as the molecule, how does the outcome read?
A: inactive

Q: With `CCOc1ccc(C(=O)NCC(=O)Nc2cc(C)ccn2)cc1OCC` as the molecule, how does the outcome read?
A: inactive
